# Source: paper PMC4336329 (PLoS ONE, 2015)
# Screen size: about 310,000 compounds; about 14,000 (4.5%) showed an effect of 50% or more. The effect is printed as a negative number. The sample as a whole holds a higher share of strong results than the screen did.
# Target: human ether-à-go-go-related gene (hERG) potassium channel (human, UniProt Q12809)
# Test: primary screen, population patch clamp on CHO cells stably expressing hERG; higher = less effect of the substance
# 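Also: peak tail current of the secondary pulse compared with the same well before compound.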
# human ether-à-go-go-related gene (hERG) potassium channel, sequence (Q12809 whole entry, looked up): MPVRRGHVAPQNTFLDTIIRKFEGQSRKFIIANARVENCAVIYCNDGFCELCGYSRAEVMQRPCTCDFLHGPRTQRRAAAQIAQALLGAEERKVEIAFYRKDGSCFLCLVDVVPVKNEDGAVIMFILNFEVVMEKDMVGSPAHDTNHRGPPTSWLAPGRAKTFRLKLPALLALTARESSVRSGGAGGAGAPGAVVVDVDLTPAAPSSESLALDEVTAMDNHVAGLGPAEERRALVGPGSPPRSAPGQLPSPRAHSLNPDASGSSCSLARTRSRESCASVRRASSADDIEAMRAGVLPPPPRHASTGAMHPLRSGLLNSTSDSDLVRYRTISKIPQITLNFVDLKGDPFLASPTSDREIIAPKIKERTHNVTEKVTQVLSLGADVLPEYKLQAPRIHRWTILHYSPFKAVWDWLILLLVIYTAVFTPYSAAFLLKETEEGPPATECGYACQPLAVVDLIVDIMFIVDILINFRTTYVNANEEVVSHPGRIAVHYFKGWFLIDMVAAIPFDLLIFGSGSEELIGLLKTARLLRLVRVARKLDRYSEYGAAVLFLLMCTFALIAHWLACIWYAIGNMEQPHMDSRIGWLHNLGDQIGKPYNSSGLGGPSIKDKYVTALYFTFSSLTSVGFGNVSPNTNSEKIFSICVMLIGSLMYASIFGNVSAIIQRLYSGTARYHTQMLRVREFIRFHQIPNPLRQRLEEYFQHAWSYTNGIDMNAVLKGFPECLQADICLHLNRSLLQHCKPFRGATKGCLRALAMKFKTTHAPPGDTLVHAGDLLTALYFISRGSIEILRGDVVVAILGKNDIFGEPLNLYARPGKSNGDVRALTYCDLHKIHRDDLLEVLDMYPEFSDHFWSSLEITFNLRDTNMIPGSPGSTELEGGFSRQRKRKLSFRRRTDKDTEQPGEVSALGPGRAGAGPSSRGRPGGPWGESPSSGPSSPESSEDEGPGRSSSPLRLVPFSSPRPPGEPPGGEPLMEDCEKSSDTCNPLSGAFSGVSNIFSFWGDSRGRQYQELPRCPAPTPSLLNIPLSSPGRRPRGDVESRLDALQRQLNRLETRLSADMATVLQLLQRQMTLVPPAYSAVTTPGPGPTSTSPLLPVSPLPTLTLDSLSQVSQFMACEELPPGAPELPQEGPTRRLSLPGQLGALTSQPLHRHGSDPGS
row,SMILES,"hERG current change (%, negative = inhibition) at 10uM [%]"
1,COC/C=C/C1=CC2=CC(=O)C(C)(OC(=O)c3cnc4ccccc4n3)C(=O)C2=CN1c1ccc(OC)cc1 (stereo not shown),-4.95
2,Cc1ccc(CCNC(=O)CN(C)S(=O)(=O)c2ccc3c(c2)c(=O)n(C)c(=O)n3C)cc1,-11.7
3,CCN1CCN(c2ccc(S(=O)(=O)N3CCOCC3)cc2NC(=O)c2ccc(C)c(C)c2)CC1,-40
4,COC(=O)C1CCN(C(=O)Nc2ccccc2)CC1,24.3
5,CC1CCCC(NC(=O)CSc2ccc(F)cc2)C1C (stereo not shown),18.7
6,Cc1ccc(-n2c(C)nnc2SCC(=O)N2CCc3ccccc3C2)cc1C,-21.9
7,Cn1c(=O)n(C)c2cc(N3CCOCC3)c(NC(=O)c3cccc(Cl)c3)cc21,5.25
8,O=C(OCC(=O)N1CCN(C(=O)c2ccco2)CC1)c1cccc(S(=O)(=O)N2CCc3ccccc32)c1,-84
9,COc1ccc2c(C(=O)c3ccc(C)cc3)n(CCCC(N)=O)[n+]([O-])c2c1,-44.2
10,CCOC(=O)N1CCN(CC(=O)Nc2ccc(C)c(Br)c2)CC1.Cl,-16.1
11,C=CCn1c(SCC(=O)Nc2ccc(C(=O)O)cc2)nnc1-c1cccnc1,34.6
12,CCCCC(=O)NC(c1ccccc1Cl)c1ccc2cccnc2c1O (stereo not shown),15.2
13,CCc1ccc(C(=O)NNc2ccc(S(N)(=O)=O)cc2)cc1,9.05
14,Cc1cc(C)c2c(=O)n(CC(=O)NCCCN3CCOCC3)sc2n1,11.4
15,O=C(Nc1ccccc1-c1ccccc1)NC1CC2CCCC(C1)N2Cc1ccc(F)cc1 (stereo not shown),-66.4
16,CCn1c(SCC(=O)Nc2ccc3c(c2)OCCO3)nnc1-c1ccco1,-25.9
17,Cc1c[nH]c2cccc(OCC(CNC(C)(C)C)OC(=O)c3ccccc3)c12.Cl (stereo not shown),1.02
18,COc1ccc2c(c1)c(C(=O)CN1CCN(C)CC1)c(C)n2Cc1ccccc1,-35
19,Cc1cccc(NS(=O)(=O)c2cccc(C(=O)N3CCCCCC3)c2)c1,-3.09
20,O=C(Nc1ccc(F)cc1F)c1cccn(Cc2ccccc2)c1=O,13.1
21,Cc1cccc(NC(=O)COC(=O)c2ccc([N+](=O)[O-])o2)c1C,8.7
22,O=C(/C=C/c1ccc([N+](=O)[O-])cc1)NCCc1ccccc1,-14.4
23,CCCCn1c(=S)[nH]c2ccccc2c1=O,13.7
24,Cc1ccc(OCC(=O)N2CCN(Cc3ccc4c(c3)OCO4)CC2)cc1C,-24.6
25,Cc1ccccc1Nc1nnc(SCC(=O)Nc2ccccc2[N+](=O)[O-])s1,3.5
26,CCCCNC(=O)CCc1nc2cccnc2n1Cc1ccccc1,-51.7
27,N#CCSc1nnc(COc2cccc3ccccc23)n1-c1cccc(Cl)c1,8.77
28,O=c1cc(CSc2nc(NCc3ccccc3)c3ccccc3n2)nc2ccc(Cl)cn12,-59.3

row,SMILES,"hERG current change (%, negative = inhibition) at 10uM [%]"
1,Cc1ccc(-c2ccc(=O)n(CC(=O)NCCN3C(C)CCCC3C)n2)cc1 (stereo not shown),0.00388
2,COc1ccc(-n2cnc3cc(C(=O)NC4CCCC4)ccc32)cc1,-67.9
3,CCCNC(=O)Cc1ccsc1,9.93
4,O=C(COc1ccc(Cl)cc1Cl)N1CCN(c2ccccn2)CC1,-33.3
5,COc1ccccc1C(=O)Nc1cc(Cl)ccc1-n1cncn1,0.114
6,Cc1cc(NC(=O)Cn2nnc(-c3ccccc3N)n2)no1,11.8
7,COC(=O)c1ccc(C(=O)OC)c(NC(=S)N2CCN(c3ccccc3F)CC2)c1,-52.9
8,Cc1cccc(C(=O)N[C@@H](C)C(=O)N2CCN(c3ncccn3)CC2)c1,-3.21
9,Cn1nc(-c2ccc(N3CCOCC3)c(NS(=O)(=O)c3ccccc3)c2)c2ccccc2c1=O,-15.6
10,COCCN1C=C2C(=O)C(C)(OC(=O)CCc3ccccc3)C(=O)C=C2C=C1c1ccc(C#N)cc1 (stereo not shown),-72.4
11,C=CCn1c(=N)c(C#N)cc2c(=O)n3ccccc3nc21,-35.3
12,c1ccc(CN2CCCC3(CCCN(Cc4nc(COc5ccccc5)no4)C3)C2)cc1 (stereo not shown),-69.3
13,Oc1ccc(N=Nc2cccc(C(F)(F)F)c2)cc1C=Nc1ccc(N2CCOCC2)cc1,15.6
14,COc1ccc(NC(=O)CN2CCN(CC(=O)Nc3ccccc3Cl)CC2)cc1,-74.1
15,O=C(NCC1CCCO1)c1cc(S(=O)(=O)N2CCOCC2)ccc1Cl (stereo not shown),16.5
16,COc1ccc(/C=N/NC(=O)c2ccc(F)cc2)cc1CN1CCc2cc(OC)c(OC)cc2C1C (stereo not shown),-88.3
17,Cc1cc(C)cc(C(=O)Nc2cccc(NC(=O)c3ccco3)c2)c1,-14.2
18,CN(C)C1=NC[C@H](Cc2ccccc2)N1CC1CCCCCC1,-27.8
19,COc1ccc(NC(=S)N(CCN(C)C)C(C)c2ccco2)cc1Cl (stereo not shown),-36.3
20,N#CCCN(Cc1cccnc1)C(=S)Nc1ccc(OC(F)F)cc1,-78.2
21,O=c1[nH]c(=O)n(CCc2ccccc2)c(O)c1C=NCCCn1ccnc1,-2.66
22,CCOC(=O)C1CCN(S(=O)(=O)c2cccc(-c3cn4cccnc4n3)c2)CC1,-24.7
23,CCOc1ccc2nc(N3CCC(C(=O)Nc4nnc(CC)s4)CC3)sc2c1,11.9
24,O=C(CC1SC(=Nc2ccccc2F)N(CCN2CCOCC2)C1=O)Nc1ccc(F)cc1F (stereo not shown),-13.1
25,COc1ccc(-n2c(C)c(C)c3c(NCCCN(C)C)ncnc32)cc1,-53.1
26,CC1CCN(C(=O)CCc2ccc(S(=O)(=O)NC(C)(C)C)cc2)CC1,-5.31
27,CCOC(=O)N[C@H](Cc1c[nH]c2ccccc12)C(=O)NC1CC1,3.42
